Source: the supplement of paper PMC8728848
This excerpt belongs to a sample that is enriched for the strongest signals.

Key:
Assay in all cases: glycan array binding signal (z-score within array); higher = stronger binding
Conditions in all cases: glycan notation: IUPAC condensed, linker removed; mutation: H59Q
[1] = molecular target: Fuc(a1-2)Gal(b1-3)[Fuc(a1-4)]GlcNAc(b1-2)Man(a1-3)[Fuc(a1-2)Gal(b1-3)[Fuc(a1-4)]GlcNAc(b1-2)Man(a1-3)]Man(b1-4)GlcNAc(b1-4)GlcNAc
In short: (§1)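 The binding signal is a Z-score computed within each array and averaged over linkers. Arrays of the same protein sequence at different concentrations or buffers were also averaged together. Data originate from 3228 arrays in the Consortium for Functional Glycomics database, kept only where the protein sequence was available.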

[2] = molecular target: Fuc(a1-2)Gal(b1-4)GlcNAc(b1-3)Gal(b1-4)GlcNAc(b1-3)Gal(b1-4)GlcNAc
In short: as §1

[3] = molecular target: Fuc(a1-2)Gal(b1-4)GlcNAc6S
In short: as §1

[4] = molecular target: Fuc(a1-2)Gal(b1-4)[Fuc(a1-3)]GlcNAc
In short: as §1

[5] = molecular target: Fuc(a1-2)Gal(b1-4)[Fuc(a1-3)]GlcNAc(b1-2)Man(a1-3)[Fuc(a1-2)Gal(b1-4)[Fuc(a1-3)]GlcNAc(b1-2)Man(a1-6)]Man(b1-4)GlcNAc(b1-4)[Fuc(a1-6)]GlcNAc
In short: as §1

[6] = molecular target: Fuc(a1-2)[Gal(a1-3)]Gal(b1-4)[Fuc(a1-3)]Glc
In short: as §1

[7] = molecular target: Fuc(a1-2)[GalNAc(a1-3)]Gal(b1-3)GlcNAc(b1-2)Man(a1-3)[Fuc(a1-2)[GalNAc(a1-3)]Gal(b1-3)GlcNAc(b1-2)Man(a1-6)]Man(b1-4)GlcNAc(b1-4)[Fuc(a1-6)]GlcNAc
In short: as §1

[8] = molecular target: Fuc(a1-2)[GalNAc(a1-3)]Gal(b1-3)GlcNAc(b1-3)GalNAc
In short: as §1

[9] = molecular target: Fuc(a1-2)[GalNAc(a1-3)]Gal(b1-4)GlcNAc(b1-6)GalNAc
In short: as §1

[10] = molecular target: Fuc(a1-3)[Gal(b1-4)]GlcNAc(b1-6)GalNAc
In short: as §1

[11] = molecular target: Gal(a1-3)Gal(b1-4)Glc
In short: as §1

[12] = molecular target: Gal(b1-3)GlcNAc(a1-3)Gal(b1-4)GlcNAc
In short: as §1

[13] = molecular target: Gal(b1-3)GlcNAc(b1-3)Gal(b1-4)GlcNAc
In short: as §1

[14] = molecular target: Gal(b1-3)GlcNAc(b1-3)Gal(b1-4)GlcNAc(b1-2)[Gal(b1-3)GlcNAc(b1-3)Gal(b1-4)GlcNAc(b1-6)]Man(a1-6)[Gal(b1-3)GlcNAc(b1-3)Gal(b1-4)GlcNAc(b1-2)Man(a1-3)]Man(b1-4)GlcNAc(b1-4)[Fuc(a1-6)]GlcNAc
In short: as §1

[15] = molecular target: Gal(b1-3)[Fuc(a1-4)]GlcNAc
In short: as §1

[16] = molecular target: Gal(b1-4)GlcNAc(b1-2)Man(a1-3)[GlcNAc(b1-4)][Gal(b1-4)GlcNAc(b1-2)Man(a1-6)]Man(b1-4)GlcNAc(b1-4)GlcNAc
In short: as §1

[17] = molecular target: Gal(b1-4)GlcNAc(b1-2)Man(a1-3)[Man(a1-6)]Man(b1-4)GlcNAc(b1-4)GlcNAc
In short: as §1

[18] = molecular target: Gal(b1-4)GlcNAc(b1-2)Man(a1-6)[Man(a1-3)]Man(b1-4)GlcNAc(b1-4)GlcNAc
In short: as §1

[19] = molecular target: Gal(b1-4)GlcNAc(b1-3)Gal(b1-4)GlcNAc(b1-2)Man(a1-3)[Gal(b1-4)GlcNAc(b1-3)Gal(b1-4)GlcNAc(b1-2)Man(a1-6)]Man(b1-4)GlcNAc(b1-4)[Fuc(a1-6)]GlcNAc
In short: as §1

[20] = molecular target: Gal(b1-4)GlcNAc(b1-3)[GlcNAc(b1-6)]Gal(b1-4)GlcNAc
In short: as §1

[21] = molecular target: Gal3S(b1-3)GalNAc
In short: as §1

[22] = molecular target: Gal3S(b1-3)GlcNAc
In short: as §1

[23] = molecular target: Gal3S(b1-4)Glc
In short: as §1

[24] = molecular target: Gal3S(b1-4)Glc6S
In short: as §1

[25] = molecular target: Gal3S(b1-4)GlcNAc
In short: as §1

[26] = molecular target: Gal3S(b1-4)[Fuc(a1-3)]GlcNAc6S
In short: as §1

[27] = molecular target: Gal3S4S(b1-4)GlcNAc
In short: as §1

[28] = molecular target: Gal3S6S(b1-4)GlcNAc6S
In short: as §1

[29] = molecular target: Gal6S(b1-3)GlcNAc6S
In short: as §1

[30] = molecular target: Gal6S(b1-4)GlcNAc
In short: as §1

[31] = molecular target: Gal6S(b1-4)GlcNAc6S
In short: as §1

[32] = molecular target: GalNAc(b1-4)GlcNAc6S
In short: as §1

[33] = molecular target: GlcA(b1-6)Gal
In short: as §1

[34] = molecular target: GlcA3S(b1-3)Gal(b1-4)GlcNAc(b1-2)Man
In short: as §1

[35] = molecular target: GlcA3S(b1-3)Gal(b1-4)GlcNAc(b1-3)Gal(b1-4)Glc
In short: as §1

[36] = molecular target: GlcNAc(a1-4)Gal(b1-4)GlcNAc(b1-3)Gal(b1-4)Glc
In short: as §1

[37] = molecular target: GlcNAc(b1-2)Man(a1-3)[GlcNAc(b1-2)Man(a1-6)]Man(b1-4)GlcNAc(b1-4)[Fuc(a1-6)]GlcNAc
In short: as §1

[38] = molecular target: GlcNAc(b1-2)[GlcNAc(b1-4)]Man(a1-3)[GlcNAc(b1-4)][GlcNAc(b1-2)Man(a1-6)]Man(b1-4)GlcNAc(b1-4)GlcNAc
In short: as §1

[39] = molecular target: Man(a1-2)Man(a1-3)[Man(a1-6)]Man(a1-6)[Man(a1-2)Man(a1-3)]Man(b1-4)GlcNAc(b1-4)GlcNAc
In short: as §1

[40] = molecular target: Man(a1-3)[Man(a1-6)]Man(b1-4)GlcNAc(b1-4)GlcNAc
In short: as §1

[41] = molecular target: Neu5Ac(a2-3)Gal(b1-3)GalNAc6S
In short: as §1

[42] = molecular target: Neu5Ac(a2-3)Gal(b1-3)GlcNAc(b1-2)Man(a1-3)[GlcNAc(b1-4)][Neu5Ac(a2-3)Gal(b1-3)GlcNAc(b1-2)Man(a1-6)]Man(b1-4)GlcNAc(b1-4)GlcNAc
In short: as §1

[43] = molecular target: Neu5Ac(a2-3)Gal(b1-4)GlcNAc(b1-2)Man
In short: as §1

[44] = molecular target: Neu5Ac(a2-3)Gal(b1-4)GlcNAc(b1-2)[Neu5Ac(a2-3)Gal(b1-4)GlcNAc(b1-4)]Man(a1-3)[GlcNAc(b1-4)][Neu5Ac(a2-3)Gal(b1-4)GlcNAc(b1-4)Man(a1-6)]Man(b1-4)GlcNAc(b1-4)GlcNAc
In short: as §1

[45] = molecular target: Neu5Ac(a2-3)Gal(b1-4)GlcNAc(b1-3)GalNAc
In short: as §1

[46] = molecular target: Neu5Ac(a2-3)Gal(b1-4)[Fuc(a1-3)]GlcNAc(b1-3)GalNAc
In short: as §1

[47] = molecular target: Neu5Ac(a2-3)[GalNAc(b1-4)]Gal(b1-4)GlcNAc(b1-3)GalNAc
In short: as §1

[48] = molecular target: Neu5Ac(a2-6)Gal(b1-4)GlcNAc(b1-2)Man(a1-3)[Man(a1-6)]Man(b1-4)GlcNAc(b1-4)GlcNAc
In short: as §1

[49] = molecular target: Neu5Ac(a2-6)GalNAc(b1-4)GlcNAc
In short: as §1

[50] = molecular target: Neu5Ac(a2-8)Neu5Ac(a2-3)Gal(b1-3)GalNAc(b1-4)[Neu5Ac(a2-8)Neu5Ac(a2-3)]Gal(b1-4)Glc
In short: as §1

[51] = molecular target: Neu5Gc(a2-6)GalNAc
In short: as §1

[52] = molecular target: Neu5Gc(a2-8)Neu5Gc(a2-6)Gal(b1-4)GlcNAc
In short: as §1

[53] = molecular target: Neu5Gc(b2-6)Gal(b1-4)GlcNAc
In short: as §1

B1: rAAL-H59Q (Agrocybe aegerita), Q6WY08 (protein)
chain: MQGVNIYNISAGTSVDLAAPVTTGDIVTFFSSALNLNAGAGNPNNTTLNLFAENGAYLLQIAFRLQENVIIFNSRQPDGPWLVEQRVSDVANQFAGIDGKAMVTVFDHGDKYQVVINEKTVIQYTKQISGLTLSLSYNATEETSIFSTVVEAVTYTGLALEHHHHHH
[1]
  glycan array binding signal (z-score): -0.014
[2]
  glycan array binding signal (z-score): -0.113
[3]
  glycan array binding signal (z-score): -0.085
[4]
  glycan array binding signal (z-score): -0.09
[5]
  glycan array binding signal (z-score): 0.171
[6]
  glycan array binding signal (z-score): -0.097
[7]
  glycan array binding signal (z-score): -0.106
[8]
  glycan array binding signal (z-score): -0.035
[9]
  glycan array binding signal (z-score): -0.124
[10]
  glycan array binding signal (z-score): -0.126
[11]
  glycan array binding signal (z-score): -0.07
[12]
  glycan array binding signal (z-score): -0.119
[13]
  glycan array binding signal (z-score): -0.093
[14]
  glycan array binding signal (z-score): 0.115
[15]
  glycan array binding signal (z-score): -0.116
[16]
  glycan array binding signal (z-score): -0.06
[17]
  glycan array binding signal (z-score): -0.059
[18]
  glycan array binding signal (z-score): 0.003
[19]
  glycan array binding signal (z-score): -0.015
[20]
  glycan array binding signal (z-score): -0.115
[21]
  glycan array binding signal (z-score): 7.76
[22]
  glycan array binding signal (z-score): 0.192
[23]
  glycan array binding signal (z-score): 0.7
[24]
  glycan array binding signal (z-score): 0.468
[25]
  glycan array binding signal (z-score): 0.615
[26]
  glycan array binding signal (z-score): 0.694
[27]
  glycan array binding signal (z-score): -0.119
[28]
  glycan array binding signal (z-score): 0.071
[29]
  glycan array binding signal (z-score): -0.113
[30]
  glycan array binding signal (z-score): -0.086
[31]
  glycan array binding signal (z-score): -0.14
[32]
  glycan array binding signal (z-score): -0.023
[33]
  glycan array binding signal (z-score): -0.064
[34]
  glycan array binding signal (z-score): 19.6
[35]
  glycan array binding signal (z-score): 12.1
[36]
  glycan array binding signal (z-score): -0.059
[37]
  glycan array binding signal (z-score): -0.07
[38]
  glycan array binding signal (z-score): -0.055
[39]
  glycan array binding signal (z-score): -0.093
[40]
  glycan array binding signal (z-score): -0.085
[41]
  glycan array binding signal (z-score): -0.117
[42]
  glycan array binding signal (z-score): -0.066
[43]
  glycan array binding signal (z-score): -0.03
[44]
  glycan array binding signal (z-score): -0.016
[45]
  glycan array binding signal (z-score): -0.092
[46]
  glycan array binding signal (z-score): 0.246
[47]
  glycan array binding signal (z-score): -0.084
[48]
  glycan array binding signal (z-score): 0.009
[49]
  glycan array binding signal (z-score): -0.112
[50]
  glycan array binding signal (z-score): -0.103
[51]
  glycan array binding signal (z-score): -0.145
[52]
  glycan array binding signal (z-score): -0.072
[53]
  glycan array binding signal (z-score): -0.027
